Measurements published in PubChem BioAssay (EPA / NIEHS).
The source holds several records for some structures; these can differ, active in one and inactive in another. Active and inactive are the calls of the source. How the source made its calls: active means hit-call score of the fitted dose curve at least 0.9, where 1 is the maximum; inactive means score below 0.9.

These compounds were tested on Cyclin D1 (CCND1), CCND1 (gene 595) (assay: LTEA_HepaRG_CCND1: Life Technologies and Expression Analysis (LTEA) Assay for Cyclin D1 (CCND1) using HepaRG (AID 2283451;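 on AC50: TaqMan qRT-PCR transcript level normalised to ACTB GAPDH and POLR2A housekeeping genes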)). Conditions: mRNA level, 48 h; actives raise or lower the signal.
Procedure: LTEA_HepaRG is a cell based, multiplexed-readout assay that uses HepaRG, a human liver cell line, with measurements taken at 48 hours after chemical dosing on a 96-well plate.LTEA_HepaRG_CCND1 is one of 102 assay component(s) measured in the LTEA HepaRG cell culture assay. It is a marker of Cell proliferation, survival, death.Data from the assay component LTEA_HepaRG_CCND1 was analyzed into 1 endpoint. This assay endpoint, LTEA_HepaRG_CCND1, was analyzed with bidirectional fitting relative to DMSO as the negative control and baseline of activity. Using a type of inducible reporter, measures of mRNA induction for gain or loss-of-signal activity can be used to understand regulation of transcription factor activity. To generalize the intended target to other relatable targets, this assay endpoint is annotated to the cell cycle intended target family, where the subfamily is Cell proliferation, survival, death.
A total of 1060 chemcials from the ToxCast library were tested in eight-point concentration-response experiments. Cell culture and cytotoxicity assays were conducted at Thermo Fisher Scientific's Custom Services facility (Madison, WI). A single lot of human HepaRG cells (Thermo Fisher Scientific, Frederick, MD) was used for the cell culture experiments. 96-well format collagen type I coated plates of human HepaRG cells were prepared using established methods. Briefly, cryopreserved HepaRG cells were thawed, plated at a density of approximately 100,000 cells/well in HepaRG Thaw, Plate, and General Purpose media (HPRG770, Thermo Fisher Scientific), and incubated for 48 hours. 0.5% DMSO was selected as vehicle control to balance the requisite need of DMSO in HepaRG cultures to maintain differentiation (for example, baseline metabolism, proportions of hepatocytes vs. cholangiocytes), while enabling further hepatic receptor pathway activation (for example, PXR and CAR) in response to chemical exposure. 48 hours after plating, the culture medium was replaced with HepaRG Serum-Free Incudtion Media. Cells were exposed to each test chemical in duplicate and maintained in CO2 incubators for another 48 hours. Chemical plates were thawed to room temperature and 200x concentrations of treatment groups were prepared. 8-point conentration-reponse curves were made with the highest exposure at 100 uM, followed by half-log dilutions, all in 0.5% DMSO. Each test plate contained variouse controls, induction positive controls (1mM phenobarbital), cytotoxicity positive controls ([…] aflatoxin B1), vehicle controls (0.5% DMSO), and total lysis controls (0.5% DMSO). Cell morphology images were taken using an Essen IncuCyte FLR automated microscope, with six 96-well plates imaged in about 24 minutes. Images were captured and exported and JPEG files. Spent culture media was transfered to black-well plates for the LDH assay, and remaining media was sorted at -80 C for later use. Cells were treated with RLT buffer and frozen until shipped for gene expression analysis. Total RNA was isolated from the cell suspension in 75 uL of Buffer RLT (Qiagen, Germantown, MD 20874) by Quintiles/Expression Analysis (Durham, NC) using a custom isolation procedure. Total RNA from each plate well was transferred to a preamplification plate. Fluidigm's 96.96 Dynamic ArrayTM (Fluidigm, Amsterdam, the Netherlands) technology was used for gene expression analyses by quantitative reverse transcription polymerase chain reaction (qRT-PCR, performed by Quintiles/Expression Analysis, Durham, NC)89. Standard TaqManTM Assays (Applied Biosystems/ThermoFisher Scientific, Foster City, CA) were used to assess the expression of 93 genes selected based on their selectivity and sensitivity to important hepatic receptors known to be modulated by environmental chemicals; importance in human hepatocyte functionality; and hepatotoxicity. […]
With `C#C[C@]1(O)CC[C@H]2[C@@H]3CCC4=CC(=O)CC[C@@H]4[C@H]3CC[C@@]21CC` the outcome was “inactive”.
With `CCCCCCC(C)OC(=O)COc1nc(F)c(Cl)c(N)c1Cl` (stereo not given) the outcome was “inactive”.
`COCCO` was tested, and the outcome was “inactive”.
`CC(C)CCCCCCc1ccc(O)cc1` was tested, and the outcome was “inactive”.
For `C#CCOC(=O)[C@@H](C)Oc1ccc(Oc2ncc(Cl)cc2F)cc1`, the outcome was “inactive”.
For `CCCOC(=O)NCCCN(C)C`, the outcome was “inactive”.
`N#CSCSc1nc2ccccc2s1` was tested, and the outcome was “inactive”.
`CCCCC(CC)COC(=O)c1ccccc1C(=O)O` (stereo not given) was tested, and the outcome was “inactive”.
In the case of `CC1(C)C(C=C(Cl)Cl)C1C(=O)OCc1cccc(Oc2ccccc2)c1` (stereo not given), the outcome is reported as “inactive”.
In the case of `CCOC(=O)c1ccc(O)cc1`, the outcome is reported as “inactive”.
`CCOC(=O)COc1cc(-n2ncc(C(F)(F)F)c(C)c2=O)c(F)cc1Cl` was tested, and the outcome was “inactive”.
For `CCOC(=O)C(C)Oc1ccc(Oc2nc3ccc(Cl)cc3o2)cc1` (stereo not given), the outcome was “inactive”.
In the case of `c1ccc(Nc2ccccc2)cc1`, the outcome is reported as “inactive”.
With `C[C@]12C[C@H](O)[C@H]3[C@@H](CCC4=CC(=O)CC[C@@]43C)[C@@H]1CC[C@@H]2C(=O)CO` the outcome was “inactive”.
In the case of `Oc1ccc(C(c2ccc(O)cc2)C(Cl)(Cl)Cl)cc1`, the AC50 is reported as 89.2 µM (active).
`S=C(S)NCCNC(=S)S.[Mn+2].[S-]C([S-])=NCCN=C([S-])[S-].[Zn+2]` was tested, and the outcome was “inactive” and the AC50 was 0.187 µM (active).
For `CCSC(=O)N(CC(C)C)CC(C)C`, the outcome was “inactive”.
`CCCCOC(=O)[C@@H](C)Oc1ccc(Oc2ccc(C(F)(F)F)cn2)cc1` was tested, and the outcome was “inactive”.
In the case of `CCN(Cc1c(F)cccc1Cl)c1c([N+](=O)[O-])cc(C(F)(F)F)cc1[N+](=O)[O-]`, the outcome is reported as “inactive”.
For `CCOC(=O)C(C)Oc1ccc(Oc2cnc3cc(Cl)ccc3n2)cc1` (stereo not given), the outcome was “inactive”.
For `COc1c(Cl)ccc(Cl)c1C(=O)O`, the outcome was “inactive”.
`CC(C)(C)[C@@H](O)[C@@H](Cc1ccc(Cl)cc1)n1cncn1` was tested, and the outcome was “inactive”.
For `O=C(O)c1ccccc1`, the outcome was “inactive”.
`CN(C)C(=O)Nc1ccc(Cl)c(Cl)c1` was tested, and the AC50 was 50 µM (active).
In the case of `CCNc1nc(N)nc(Cl)n1`, the outcome is reported as “inactive”.
`C[C@]12CC[C@@H]3c4ccc(O)cc4C[C@@H](CCCCCCCCCS(=O)CCCC(F)(F)C(F)(F)F)[C@H]3[C@@H]1CC[C@@H]2O` (stereo not given in full) was tested, and the AC50 was 0.0338 µM (active).
With `C=CCOC(Cn1ccnc1)c1ccc(Cl)cc1Cl` (stereo not given) the AC50 was 90.5 µM (active).
For `CCCCC(CC)CN1C(=O)C2C3C=CC(C3)C2C1=O` (stereo not given), the outcome was “inactive”.
With `OB(O)O` the outcome was “inactive”.
For `CCCN(CCC)c1c([N+](=O)[O-])cc(C(F)(F)F)c(N)c1[N+](=O)[O-]`, the outcome was “inactive”.
With `CCCCOC(=O)C(C)Oc1ccc(Oc2ccc(C(F)(F)F)cn2)cc1` (stereo not given) the outcome was “inactive”.
`c1ccc2[nH]c(-c3cscn3)nc2c1` was tested, and the outcome was “inactive”.
`COC(=O)c1ccccc1C(=O)O` was tested, and the outcome was “inactive”.
`COC(=O)CSc1cc(N=c2sc(=O)n3n2CCCC3)c(F)cc1Cl` was tested, and the outcome was “inactive”.
For `COC(=O)c1ccc(I)cc1S(=O)(=O)NC(=O)Nc1nc(C)nc(OC)n1`, the outcome was “inactive”.
In the case of `O=C(Nc1ccc([N+](=O)[O-])cc1Cl)c1cc(Cl)ccc1O`, the AC50 is reported as 3.16 µM (active).
With `O=C(O)C1(C(=O)Nc2ccc(Cl)cc2Cl)CC1` the AC50 was 83.3 µM (active).
For `O=C(c1ccc(O)cc1O)c1ccc(O)cc1O`, the outcome was “inactive”.
In the case of `CCC(C)OC(=O)N1CCCCC1CCO` (stereo not given), the outcome is reported as “inactive”.
